# Source: the supplement of paper PMC12350171
# Counter-ions that a name gives are not always drawn. Unmarked numbers belong to inactive results.
# Assays:
# Details in all cases: 20 µM
# Shigella flexneri = assay: growth AUC normalised to DMSO control (fraction of control); higher = less growth inhibition, active = hit call of the paper
# Method in brief: (§1)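 After two anaerobic passages, pathogens were added at a starting OD578 of 0.01 to pre-reduced mGAM plates holding compound at 20 μM with 1% DMSO; hemin and NAD were supplemented for Haemophilus parainfluenzae. Sealed with breathable membranes, plates were read at OD578 hourly for 24 h, in three biological replicates. The trapezoidal rule, applied up to the exponential-to-stationary transition, gave the growth-curve AUC, which was normalised to DMSO controls on the same plate.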
# Vibrio cholerae = assay: as above
# Method in brief: as §1
# [1] = system: Yersinia pseudotuberculosis; assay: as above
# Method in brief: as §1
# P. vulgatus RND KO = assay: growth AUC normalised to DMSO control (median) (fraction of control); higher = less growth inhibition, active = hit call of the paper
# Method in brief: (§2)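 Strains were passaged twice overnight without oxygen, then grown in mGAM in 96-well plates with each approved-drug library compound at 20 μM and 1% DMSO, starting at OD578 0.01. OD578 was read hourly for 24 h inside an anaerobic incubator. Curves were truncated at entry into stationary phase, and the trapezoidal-rule area under the curve was normalised to same-plate vehicle wells. The value is the median across three biological replicates.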
# P. vulgatus WT = assay: as above
# Method in brief: as §2
# [2] = system: S. enterica typhimurium WT; assay: as above
# Method in brief: as §2
# [3] = system: S. enterica typhimurium tolC KO; assay: as above
# Method in brief: as §2
# [4] = system: Salmonella enterica typhimurium; assay: growth AUC normalised to DMSO control (fraction of control); higher = less growth inhibition, active = hit call of the paper
# Method in brief: as §1
# 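Throughout, for growth AUC normalised to DMSO control (median): active when median AUC fell below 0.1.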
SMILES,growth AUC normalised to DMSO control (Shigella flexneri),growth AUC normalised to DMSO control (Vibrio cholerae),growth AUC normalised to DMSO control [1],growth AUC normalised to DMSO control (P. vulgatus RND KO),growth AUC normalised to DMSO control (P. vulgatus WT),growth AUC normalised to DMSO control [2],growth AUC normalised to DMSO control [3],growth AUC normalised to DMSO control [4]
Cn1c(=O)c2c(ncn2C)n(C)c1=O [Caffeine],1.04,1.03,1.01,1.02,1.02,0.993,0.999,–
CCN[C@H]1C[C@H](C)S(=O)(=O)c2sc(S(N)(=O)=O)cc21 [Dorzolamide hydrochloride],1.04,1.04,1.03,1.05,1.05,1,1.01,1.02
COc1ccc2c(c1)c(CC(=O)O)c(C)n2C(=O)c1ccc(Cl)cc1 [Indomethacin],0.966,0.448 (active),1,0.967,1.01,1.01,0.974,–
O=C(O)[C@H]1/C(=C/CO)O[C@@H]2CC(=O)N21 [Clavulanate potassium salt],1.03,1.08,1.03,–,1.12,0.995,0.999,1.01
CC1(C)S[C@@H]2[C@H](NC(=O)[C@H](N)c3ccccc3)C(=O)N2[C@H]1C(=O)O [Ampicillin trihydrate],0.0549 (active),0.254 (active),0.0564 (active),–,0.0887 (active),0.0624 (active),0.0201 (active),0.00858 (active)
O=C(O)Cc1sc(-c2ccccc2)nc1-c1ccc(Cl)cc1 [Fentiazac],1.03,1,1.02,0.896,0.947,1,0.98,0.993
Cc1ccc(/C(=C\CN2CCCC2)c2ccccn2)cc1 [Triprolidine hydrochloride],0.97,0.967,0.992,1,0.99,1,0.978,–
Cc1onc(-c2c(F)cccc2Cl)c1C(=O)N[C@@H]1C(=O)N2[C@@H]1SC(C)(C)[C@@H]2C(=O)O [Flucloxacillin sodium],1.01,0.999,0.989,–,0.132,1.02,0.0123 (active),0.993
CCN1CC(CCN2CCOCC2)C(c2ccccc2)(c2ccccc2)C1=O (stereo not given) [Doxapram hydrochloride],–,–,–,1.05,1.03,1.02,0.996,–
Cn1cc(C(=O)[C@@H]2CCc3[nH]cnc3C2)c2ccccc21 [Ramosetron hydrochloride],–,–,–,0.999,0.997,0.995,0.975,–
CC(C)=C/C(C)=N/Nc1nncc2ccccc12 [Budralazine],–,–,–,1.02,1.08,0.999,0.989,–
CC(=O)Oc1cc2c(s1)CCN(C(C(=O)C1CC1)c1ccccc1F)C2 (stereo not given) [Prasugrel],–,–,–,1.06,1.07,1.03,1.01,–
O=C(O)C1CSCN1 (stereo not given) [Timonacic],–,–,–,0.993,0.999,0.998,0.998,–
Nc1cc(C(Cl)=C(Cl)Cl)c(S(N)(=O)=O)cc1S(N)(=O)=O [Clorsulon],–,–,–,1.02,0.998,1,0.999,–
CC(C)[C@H]1CC[C@H](C(=O)N[C@H](Cc2ccccc2)C(=O)O)CC1 [Nateglinide],–,–,–,0.977,0.999,0.994,0.968,–
CCOC(=O)[C@H](CCc1ccccc1)N[C@@H](C)C(=O)N1[C@H](C(=O)O)C[C@H]2CCCC[C@@H]21 [Trandolapril],–,–,–,0.986,0.992,1.01,0.998,–
C[C@H]1[C@H](OC(=O)CCC(=O)O)O[C@@H]2O[C@@]3(C)CC[C@H]4[C@H](C)CC[C@@H]1[C@@]24OO3 [Artesunate],–,–,–,1.01,1,1,1.01,–
CC(=O)NS(=O)(=O)c1ccc(NC(=O)c2ccccc2C(=O)O)cc1 [Phthalylsulfacetamide],–,–,–,0.999,0.997,1,1,–
CS(=O)(=O)CCNCc1ccc(-c2ccc3ncnc(Nc4ccc(OCc5cccc(F)c5)c(Cl)c4)c3c2)o1 [Lapatinib],–,–,–,1.03,1.03,1,0.99,–
CCN1CCN(Cc2ccc(Nc3ncc(F)c(-c4cc(F)c5nc(C)n(C(C)C)c5c4)n3)nc2)CC1 [Abemaciclib],–,–,–,0.994,0.961,1,0.909,–
Cc1cc(O)c(C(=O)N[C@@H](C(=O)N[C@@H]2C(=O)N3C(C(=O)O)=C(CSc4nnnn4C)CS[C@H]23)c2ccc(O)cc2)cn1 [Cefpiramide],–,–,–,0.0197 (active),0.0147 (active),0.121,0.0047 (active),–
COc1cc(C(=O)NC2CCCNC2)cc(OC)c1OC (stereo not given) [Troxipide],–,–,–,1.07,1.1,0.998,0.995,–
CCCCNC(=N)NC(=N)N [Buformin],–,–,–,1.04,1.06,1.02,0.991,–
CC(C)Nc1ncccn1 [Isaxonine],–,–,–,0.976,0.953,0.999,1,–
C[C@H](CCc1ccccc1)NC[C@H](O)c1ccc(O)c(C(N)=O)c1 [Dilevalol],–,–,–,1.02,1.05,0.996,1.01,–
CCCCS(=O)(=O)N[C@@H](Cc1ccc(OCCCCC2CCNCC2)cc1)C(=O)O [Tirofiban hydrochloride],–,–,–,0.994,0.99,0.989,0.964,–
